This is an account of results in PubChem BioAssay AID2653 (National Center for Advancing Translational Sciences (NCATS), 2010).

Results filed as inconclusive are left out. Calls of active or inactive are those of the source. Calls follow the shape of the dose curve; as a rule, active = well fitted curve in the direction sought with a large enough effect; inconclusive = small, poorly fitted or top-dose-only effect, or another doubt; inactive = no such curve, though single readings can be large or run the other way.

The assay can be described thus: Secondary Assay for Activators of Human Pyruvate Kinase M2 isoform - Cell Titer Glo Cytotoxicity for Probe SAR. Also: % of control where 0% means no effect. The settings on record: HeLa viability, CellTiter-Glo ATP luminescence, 24 h; series mostly up to 58.2 µM; activity change, negative = cytotoxicity: at the top concentration. The procedure: NIH Chemical Genomics Center [NCGC]
Matthew G. Vander Heiden, M.D., Ph.D. [Harvard Medical School, 77 Avenue Louis Pasteur, Boston, MA 02115]
We have identified a series of activators of the M2 isoform of human pyruvate kinase. The assay described here examines the cytotoxicity of these compounds by measuring the total ATP content of Hela cells after 24 hrs of exposure to compound.
500 Hela cells/ 4ul in media (DMEM with high glucose, 10% FBS, 1x Pen Strep, 1x NEAA) were dispensed into a white solid 1536-microwell plate with a Thermo Multidrop. The plates were incubated at 37 degrees Celsius for 24 hours. The cells were then treated with compounds using the Kalypsys pin tool, delivering 23 nl of test compounds and the control doxorubicin. The plates were then incubated for an additional 24 hours at 37 degrees C after which 4 ul of Promega Cell-Titer Glo was dispensed using the Thermo Multidrop. The plates were incubated at room temperature for 10 min before reading luminescence on the Perkin Elmer ViewLux with images collected with 2x binning and a 5 sec exposure time.
As for `O=C1CCc2cc(S(=O)(=O)Nc3cccc(F)c3)ccc2N1`, the “activity change, negative = cytotoxicity” value was -19% (inactive). In the case of `O=C1CCc2cc(S(=O)(=O)Nc3ccc(Cl)c(Cl)c3)c(F)cc2N1` it was -16.9% (inactive); in that of `O=S1(=O)N=C(Oc2ccc(Cl)cc2)c2ccccc21`, 2.68% (inactive). Consider `Cc1ccc2nc(-c3ccc(C)o3)c(Nc3ccc(F)cc3)n2c1`, for which the “activity change, negative = cytotoxicity” value is -24% (inactive). In the case of `COc1cccc(N2C(=O)c3ccccc3C2=O)c1` it was 3.46% (inactive); in that of `O=C1CCc2cc(S(=O)(=O)Nc3cccnc3)ccc2N1`, -7.03% (inactive); in that of `COc1ccccc1NS(=O)(=O)c1ccc2c(c1)CCC(=O)N2`, -22.8% (inactive). On to `O=C1CCc2cc(S(=O)(=O)Nc3ccc4ncccc4c3)ccc2N1`, for which the “activity change, negative = cytotoxicity” value is -22.4% (inactive). In the case of `O=C1c2ccccc2C(=O)N1c1ncccc1O` it was 2.59% (inactive). In the case of `Cc1ccc(NS(=O)(=O)c2ccc3c(c2)CCC(=O)N3)cc1` it was -23.2% (inactive). In the case of `COc1cccc(OC2=NS(=O)(=O)c3ccccc32)c1` it was -9.74% (inactive); in that of `CC(=O)Nc1cccc(S(=O)(=O)Nc2ccc(C)c(C)c2)c1`, 1.12% (inactive); in that of `Cc1cc(N2C(=O)c3ccccc3C2=O)n[nH]1`, -28.2% (inactive).

As for `O=C1CCc2cc(S(=O)(=O)Nc3ccc(Cl)cc3)ccc2N1`, the “activity change, negative = cytotoxicity” value is -8.11% (inactive). In the case of `O=C1CCc2cc([S+](=O)([O-])Nc3ccc(N[S+](=O)([O-])c4ccc5c(c4)CCC(=O)N5)cc3)ccc2N1` it was -12.1% (inactive); in that of `N#Cc1ccc(NS(=O)(=O)c2ccc3c(c2)CCC(=O)N3)cc1`, 0.329% (inactive); in that of `Cc1ccc2nc(-c3cccs3)c(Nc3ccccc3)n2c1`, -11% (inactive). Regarding `Cc1ccc(NS(=O)(=O)c2ccc(F)cc2)cc1C`, the “activity change, negative = cytotoxicity” value is 0.61% (inactive).

In the case of `Cc1ccn2c(NCc3ccco3)c(-c3ccccc3)nc2c1`, the “activity change, negative = cytotoxicity” value is -7.39% (inactive). In the case of `COc1ccccc1N1C(=O)c2ccccc2C1=O` it was -7.05% (inactive); in that of `Cc1ccc(Nc2c(-c3ccc(C)o3)nc3ccccn23)cc1`, -18.4% (inactive). In the case of `Cc1ccc(NS(=O)(=O)c2ccc3c(c2)CCC(=O)N3)cc1F` it was -1.87% (inactive); in that of `Cc1ccc(NS(=O)(=O)c2cc3c(cc2C)OCC(=O)N3)cc1C`, -12% (inactive). In the case of `O=C1CCc2cc(S(=O)(=O)Nc3ccc(F)c(Cl)c3)ccc2N1` it was -9.53% (inactive); in that of `Cc1c(Cl)cccc1NS(=O)(=O)c1cc2c(cc1Cl)CCC(=O)N2`, -26.5% (inactive); in that of `COc1ccc(N2C(=O)c3ccccc3C2=O)cc1`, 0.623% (inactive).

As for `Cc1ccc(NS(=O)(=O)c2ccc3c(c2)CCC(=O)N3)cc1Cl`, the “activity change, negative = cytotoxicity” value is -17.7% (inactive). Take `Cc1ccc(NS(=O)(=O)c2ccc(-c3ccccc3)cc2)cc1C`: the “activity change, negative = cytotoxicity” value was 1.34% (inactive). In the case of `Cc1cc(N2C(=O)c3ccccc3C2=O)no1` it was -24% (inactive); in that of `Cc1ccc(Nc2c(-c3ccsc3)nc3c(C)cccn23)cc1`, -21.1% (inactive). In the case of `O=C1c2ccccc2C(=O)N1c1cccc(O)c1` it was -3.73% (inactive). In the case of `O=C1CCc2cc([S+](=O)([O-])NC3CCOCC3)ccc2N1` it was -1.14% (inactive). On to `O=C1CCc2cc(S(=O)(=O)Nc3cc(F)cc(Cl)c3)c(F)cc2N1`, for which the “activity change, negative = cytotoxicity” value was -20.6% (inactive).

With `O=C1c2ccccc2C(=O)N1Cc1ccccn1`, the “activity change, negative = cytotoxicity” value is -8.82% (inactive). In the case of `O=C1c2ccccc2C(=O)N1Cc1ccncc1` it was -13.8% (inactive); in that of `Cc1ccc(-c2nc3cccc(C)n3c2Nc2ccc(F)cc2)o1`, -26% (inactive). `Cc1ccc(C)c(OC2=NS(=O)(=O)c3ccccc32)c1`: the “activity change, negative = cytotoxicity” value is -10.2% (inactive).

Regarding `O=S1(=O)N=C(Oc2cccc(Cl)c2)c2ccccc21`, the “activity change, negative = cytotoxicity” value was -7.68% (inactive).

For the compound `Cc1ccc(Cl)cc1NS(=O)(=O)c1cc2c(cc1F)NC(=O)CC2`, the “activity change, negative = cytotoxicity” value is -9.55% (inactive). In the case of `Cc1ccc(NS(=O)(=O)c2cc3c(cc2F)NC(=O)CC3)cc1C` it was -6.84% (inactive).
